NS1 function inh: inhibitors of influenza NS1 protein function; Potency, µM (highest dose often 46.1 µM), without a hit: at the highest dose activity, positive = more growth; actives 0.4% (n = 270,000); also: potency is read from the fitted curve at half-maximal effect; actives are rising curves; nearly all actives have a fitted effect of over 50% in size
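Read-out: OD600 growth recovery of NS1-expressing budding yeast. Cells grown overnight at 30C in -URA glucose medium, washed, resuspended and diluted 1:100 in 2% galactose assay medium, pH 6.0. Same strain lacking NS1 served as positive control.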
SARS PLP yeast: SARS-CoV PLP inhibition in yeast | Potency, µM (highest dose often 32.9 µM), for inactives: at the top dose activity, positive = growth rescue, usual class: activators | S. cerevisiae expressing SARS-CoV PLpro, growth rescue | AID 485353 | actives 0.19% (n = 330,000); also: potency is read from the fitted curve at half-maximal effect; 0% is about no effect; nearly all actives have a fitted effect of over 55% in size
Pf growth 48h: P. falciparum growth inhibition at 48 hours (one generation). Potency, µM (doses to about 28.7 µM), without a hit: at the highest dose activity change, negative = inhibition, actives largely listed as inhibitors. P. falciparum luciferase growth in erythrocytes, 48 h. actives 5.9% (n = 310,000). AID 504832; active = well fitted inhibition curve with a large enough effect; inconclusive = small, poorly fitted or top-dose-only effect, or another doubt; inactive = no such curve, though single readings can be large or run the other way; also: potency is read from the fitted curve at half-maximal effect; % is scaled to controls: 0 for no effect and ±100 for the full control effect
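Firefly luciferase activity from engineered P. falciparum reports growth; inhibitors lower the luminescent signal. Cultures contained 2% hematocrit erythrocytes at 0.1% final parasitemia.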
Shiga toxin inh: Shiga toxin inhibition; inhibition, % at 38.7 µM; actives 9.2% (n = 290,000); AID 2315; Vero cells, Shiga toxin protein synthesis inhibition reporter; in the data active = inhibition mostly above about 28%, no sharp cut-off; inactive = mostly below about 43%; also: 0% is about no effect
Pf growth 96h: P. falciparum growth inhibition at 96 hours. P. falciparum luciferase reporter growth, 96 h. Potency, µM (series often up to 28.7 µM), without a hit: at the top dose activity change, negative = inhibition, hits mostly inhibitors. actives 6.9% (n = 320,000). AID 504834; active = well fitted inhibition curve with a large enough effect; inconclusive = small, poorly fitted or top-dose-only effect, or another doubt; inactive = no such curve, though single readings can be large or run the other way; also: potency is read from the fitted curve at half-maximal effect; % is scaled to controls: 0 for no effect and ±100 for the full control effect
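Two parasite generations (96 h, 37 C, 5% CO2) of compound exposure in infected erythrocytes (0.05% parasitemia, 2% hematocrit). Luciferase-reporter P. falciparum; decreased luminescence indicates inhibited growth, aimed at apicoplast-acting delayed death.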
Cycloheximide cs: affects cycloheximide protein synthesis inhibition readout, counter-screen. cell reporter, cycloheximide protein synthesis inhibition counterscreen. max response, %. actives 12% (n = 300,000). AID 2314; in the data active = max response mostly above about 13%, no sharp cut-off; inactive = mostly below about 14%; also: read at 38.3 µM for the half of the compounds with a filed dose; 0% is about no effect
* = called active by the depositor; ? = inconclusive; . = no result shown; ! = not confirmed by another sample. Most compounds without a hit are left out; they make up all but 21% or so of the library. Unless noted, calls follow the shape of the full dose curve.

SMILES | NS1 function inh | SARS PLP yeast | Pf growth 48h | Shiga toxin inh | Pf growth 96h | Cycloheximide cs
C(=N\n1cnnc1)/c1ccc(OCc2ccccc2)cc1 | -202% | -8% | ? | 62 | 31% | 24*
COC(OC)c1ccc(C#N)c(=O)[nH]1 | . | -5% | ? | -6 | 25% | 11
COc1cccc2cc(C(=O)Nc3ccc(S(=O)(=O)NCC4CCCO4)cc3)c(=O)oc12 (stereo not drawn) | -1% | 1% | 2.1µM* | -3 | 60% | -2
Cc1cc(/C=C2/NC(=O)NC2=O)c(C)n1-c1ccc(C#N)cc1 | . | 1% | -8% | 19 | ? | 3
COc1ccc(-c2nnc(SCc3ccccn3)n2C)cc1 | -4% | -8% | 85% | 45* | ? | 26*
CCOC(=O)c1ccc(NC(=O)CSc2nnc(C3CCCCC3)n2C)cc1 | 3% | 14% | 6.6µM* | 7 | 8.3µM* | -2
CCOc1ccc(NC(=O)CSc2nnc(C34CC5CC(CC(C5)C3)C4)n2C)cc1 | -8% | 14% | . | -11 | -12% | -2
O=C(Cc1ccc([N+](=O)[O-])cc1)N1CCc2ccccc2C1 | 1% | -6% | -4% | 10 | ? | -3
O=C(Cc1ccccc1)N/N=C/c1ccccc1F | 1% | -4% | 43% | 58* | -10% | -2
Clc1ccc(Cn2c(CN3CCCC3)nc3ccccc32)cc1 | 2% | 4% | ? | -8 | 4.1µM*! | -3
COc1cc(C(=O)Nc2ccc3c(c2)nc(C)n3C)cc(OC)c1OC | 25% | 3% | 59% | 12 | 10% | 12
CC1CC(C)CN(C(=O)Cn2c(=O)oc3cc(S(=O)(=O)N4CCCC4)ccc32)C1 (stereo not drawn) | -1% | -3% | ? | -5 | 12µM* | -3
O=C(NCc1ccc(F)cc1)Nc1ccccc1 | -9% | 0% | 79% | 79* | 0% | 37*
CC(=O)Oc1ccc(/C=C2/Oc3ccccc3C2=O)cc1 | -31% | 0% | 14% | 49* | 8% | 32*
Cc1ccccc1-n1ncc2c1CC(C)(C)CC2NC(=O)CCN1CCCCC1=O (stereo not drawn) | -1% | -5% | ? | -6 | -16% | -3
CC(=O)Nc1ccc(NC(=O)CCN2C(=O)c3ccccc3C2=O)cc1 | 20% | 3% | 45% | . | ? | 2
O=C(Cc1ccc(S(=O)(=O)N2CCOCC2)s1)N1CCN(S(=O)(=O)c2cccc([N+](=O)[O-])c2)CC1 | . | -1% | ? | . | ? | .
COc1ccc(OC)c(C(C(=O)NC2CCCCC2)N(C(=O)c2ccccn2)c2cccnc2)c1 (stereo not drawn) | 4% | -1% | -9% | -9 | 2% | -3
CN(Cc1ccccc1)C(=O)c1[nH]cnc1C(=O)Nc1nccs1 | . | -24% | 15% | . | ? | .
COCCN(C(=O)c1snc(C(N)=O)c1N)C(C(=O)NC1CCCC1)c1cc(OC)c(OC)c(OC)c1 (stereo not drawn) | -8% | 2% | -6% | 2 | ? | -2
CC(=O)Oc1cccc(N2C(=O)c3ccc(C(=O)Nc4c[nH]c(=O)[nH]c4=O)cc3C2=O)c1 | 8% | 0% | 34% | -6 | ? | -3
CCCCCN(C(=O)CCC(=O)OCc1ccccc1F)c1c(N)n(CCCC)c(=O)[nH]c1=O | . | -2% | ? | . | 40% | .
Clc1cccc(N2CCN(Cc3nc(-c4ccccc4)no3)CC2)c1 | -39% | -20% | 2% | 2 | 5.9µM* | 8
C/C(N)=C(/C#N)C(=O)CSc1ccccc1F | 5% | 1% | 0% | 94* | 243% | 34*
COc1ccc(CCNC(=O)c2cc(-c3ccc(C)c(C)c3O)n[nH]2)cc1OC | 19% | 9% | . | 6 | 15µM* | 11
SMILES | NS1 function inh | SARS PLP yeast | Pf growth 48h | Shiga toxin inh | Pf growth 96h | Cycloheximide cs
Cc1ccccc1-n1c(SCc2csc(Nc3ccccc3)n2)nnc1-c1cccnc1 | 5% | -8% | ? | -9 | 9.3µM* | -5
COc1ccc(C2CCCN2C(=S)Nc2cccc(Cl)c2C)cc1OC (stereo not drawn) | . | 6% | ? | -10 | 19% | 2
CCNC(=S)N1CCN(c2ccc([N+](=O)[O-])cc2)CC1 | -14% | -3% | 12µM* | -14 | 6.6µM* | -1
CC1CCCCC1NC(=S)Nc1ccc(Cl)cc1Cl (stereo not drawn) | -2% | -3% | ? | 31* | 0% | 12
COc1cc2c3cc1Oc1cc(ccc1O)C[C@@H]1c4c(cc(OC)c(O)c4Oc4ccc(cc4)C[C@H]3N(C)CC2)CCN1C | 3% | -9% | 2.1µM* | -13 | 1.7µM* | -3
COc1ccc(C(=O)N2CCC(C(=O)O)CC2)c2ccccc12 | 10% | 2% | 20% | -5 | 6% | -6
CCCCOC(=O)c1ccc(OC(=O)N2CCOCC2)cc1 | -7% | 4% | 2% | 33 | -8% | 29*
O=C(N1CCN(CCO)CC1)N1c2ccccc2CCc2ccccc21 | -1% | -5% | -4% | 17 | -10% | -1
Fc1cccc(-c2c(-c3ccccc3)ncc3cc(F)ccc23)c1 | . | 1% | ? | . | ? | .
CN1CCN(C(=S)Nc2ccc([N+](=O)[O-])cc2)CC1 | 4% | -1% | 36% | 1 | -4% | 6
O=C(Nc1cccc(-c2cccc(Cl)c2)c1)C1CCN(Cc2ccc(CO)o2)CC1 | 10% | -1% | -17% | -14 | ? | -2
COCc1cc(Sc2ccc(OC)cc2)nc(-c2ccccc2)n1 | . | 2% | ? | -8 | ? | 5
COc1cc(/C=N\NC(=O)C2CC3C=CC2C3)ccc1O (stereo not drawn) | 7% | 2% | 27% | 36 | -5% | 13
Cc1ccnc(NC(=O)CNC(=O)c2ccc(C)s2)c1 | . | 2% | 75% | . | 126% | .
O=C(CNS(=O)(=O)c1ccccc1)N1CCc2ccccc2C1 | 0% | . | 42% | . | 7% | 35*
Cc1cccc(NC(=O)CSc2nnc(CNC(=O)c3ccc(S(=O)(=O)N(C)C)cc3)n2-c2cccc(C)c2)c1 | -16% | 19% | ? | 6 | 7.4µM* | 1
CCOc1cc(/C=N/NC(=O)COc2cccc(C)c2)ccc1OC(=O)c1cccs1 | 27% | 4% | 24% | 1 | 31% | 4
FC(F)Oc1ccccc1/C=N/n1cnc2ccccc21 | . | -12% | 65% | 116* | 76% | 50*
O=c1cc(C(F)(F)F)nc(SCc2cccnc2)[nH]1 | 6% | -5% | 23% | -9 | 8% | -3
O=C(c1cc2ccccc2o1)N1CCN(c2ccccn2)CC1 | 5% | 0% | 4.7µM* | -15 | 13µM* | -1
CCNc1ccc(C(=O)OCC)cc1NC(=O)c1cccc(N(C)C)c1 | -13% | 2% | ? | 18 | -27% | -2
Cc1cccc(NC(=O)c2cccc(S(=O)(=O)N(C)c3ccccc3)c2)n1 | . | 1% | 7.4µM* | . | 13µM* | .
COCCN(C(=O)COC(=O)CCSc1ccc(F)cc1)c1c(N)n(Cc2ccccc2)c(=O)[nH]c1=O | . | 5% | ? | . | 27% | .
